From PubChem BioAssay (EPA / NIEHS) come the findings set out here.

Values joined by “and” are separate entries in the source; they are usually repeats but may differ in a detail not shown here. Identical values can stand only once. Where a structure was tested more than once in an assay, its records may differ in their call. Active and inactive are the calls of the source. Rule for the calls: active = hit-call score of the fitted dose curve at least 0.9, where 1 is the maximum; inactive = score below 0.9.

Assay [1] in a line: ATG_E_Box_CIS: Attagene CIS-FACTORIAL HepG2 Assay for human Enhancer Box (E-box) (AID 2282936). The conditions noted are these: HepG2 E-box cis-reporter transcription, actives raise or lower the signal. A digest of the protocol:
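Cells: HepG2 (human liver), transient MRTU transfection. Exposure 24 h. RNA → oligo(dT) RT → PCR → 6-FAM label → HpaI → CE. Activity fitted both directions relative to DMSO.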

Assay [2] is described as follows: ATG_M_61_CIS: Attagene CIS-FACTORIAL HepG2 Assay for M61 Transcription Factor (Internal Marker) (AID 2282937). The conditions noted are these: HepG2 Attagene CIS-FACTORIAL M61 internal marker reporter; actives raise or lower the signal. A digest of the protocol:
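Human liver HepG2, transient MRTU transfection (cis promoter elements), 24 h compound. Total RNA → oligo(dT) RT → PCR → FAM label → HpaI → CE. Internal background marker; bidirectional fitting, DMSO = baseline.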

Assay [3] in a line: ATG_EGR_CIS: Attagene CIS-FACTORIAL HepG2 Assay for human Early Growth Response 1 (EGR1) (AID 2282938). Particulars: HepG2 Attagene CIS-FACTORIAL EGR reporter mRNA; actives raise or lower the signal. In short, it runs like this:
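Transient transfection of human HepG2 with multiple cis-regulated reporter units, chemical exposure 24 h, total RNA isolated. Reverse transcription, PCR, fluorescent labelling and capillary electrophoresis quantify reporter transcripts; activity fitted bidirectionally against DMSO.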

Assay [4] is described as follows: ATG_M_19_CIS: Attagene CIS-FACTORIAL HepG2 Assay for M19 Transcription Factor (Internal Marker) (AID 2282939). Particulars: HepG2 Attagene CIS-FACTORIAL M19 internal marker reporter; actives raise or lower the signal. In short, it runs like this: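 Following a 24 h exposure, RNA from transfected HepG2 cells was reverse-transcribed, PCR-amplified with reporter-specific primers, end-labelled with 6-FAM and HpaI-digested before capillary separation. Values represent gain or loss versus DMSO.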

A short description of assay [5]: ATG_Ets_CIS: Attagene CIS-FACTORIAL HepG2 Assay for human Erythroblast Transformation Specific (ETS) (AID 2282941). Particulars: HepG2 ETS cis-reporter transcription, actives raise or lower the signal. A digest of the protocol: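 HepG2 cells transfected with multiple cis-regulated reporter units measuring endogenous ETS-driven transcription, 24 h after dosing. Reporter mRNA quantified by RT-PCR with capillary electrophoresis; bidirectional fit relative to DMSO.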

In assay [6] the target is Hepatocyte nuclear factor 3-beta (Homo sapiens) (UniProt Q9Y261). The assay is described as follows: ATG_FoxA2_CIS: Attagene CIS-FACTORIAL HepG2 Assay for human Forkhead box A2 (FOXA2) (AID 2282942). Particulars: HepG2 cis-reporter transcription factor activity, 24 h; actives raise or lower the signal. In short, it runs like this: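 Transient MRTU transfection of HepG2 liver cells; 24 h treatment; total RNA → oligo(dT) RT → PCR → FAM primer extension → HpaI cut → CE. Bidirectional fit vs DMSO.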
Chain of Hepatocyte nuclear factor 3-beta (Homo sapiens) (Q9Y261 whole entry, looked up): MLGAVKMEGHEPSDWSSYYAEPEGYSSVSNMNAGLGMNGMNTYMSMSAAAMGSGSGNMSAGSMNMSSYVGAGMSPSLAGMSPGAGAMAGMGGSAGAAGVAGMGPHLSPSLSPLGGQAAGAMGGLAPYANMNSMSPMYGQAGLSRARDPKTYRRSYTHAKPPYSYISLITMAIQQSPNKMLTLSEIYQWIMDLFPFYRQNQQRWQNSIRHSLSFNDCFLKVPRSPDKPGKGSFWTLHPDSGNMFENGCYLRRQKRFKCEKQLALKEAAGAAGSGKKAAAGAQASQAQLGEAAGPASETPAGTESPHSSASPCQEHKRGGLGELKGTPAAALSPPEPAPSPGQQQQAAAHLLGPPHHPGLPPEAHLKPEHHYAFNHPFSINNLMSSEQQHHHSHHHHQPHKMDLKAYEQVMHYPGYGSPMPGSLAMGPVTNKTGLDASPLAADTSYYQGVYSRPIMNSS

Assay [7] can be described thus: ATG_FoxO_CIS: Attagene CIS-FACTORIAL HepG2 Assay for human Forkhead box O (FoxO) (AID 2282943). Particulars: HepG2 Attagene cis-reporter, FoxO element, mRNA; actives raise or lower the signal. In short, it runs like this:
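HepG2, transient MRTU transfection (cis element, endogenous TFs). Dose 24 h. TriZol RNA → oligo(dT) RT → PCR → 6-FAM primer extension → HpaI cut → CE. Gain/loss vs DMSO.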

Assay [8] is described as follows: ATG_GATA_CIS: Attagene CIS-FACTORIAL HepG2 Assay for human GATA Binding Protein (AID 2282944). The conditions noted are these: HepG2 GATA cis-element reporter, Attagene multiplex mRNA; actives raise or lower the signal. In short, it runs like this: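 DMSO serves as negative control and baseline for bidirectional fitting of reporter mRNA changes. HepG2 cells bearing transiently transfected cis-promoter reporters were exposed 24 h; transcripts detected via RT-PCR and capillary electrophoresis.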

Assay [9] can be described thus: ATG_GLI_CIS: Attagene CIS-FACTORIAL HepG2 Assay for human Zinc Finger Protein GLI1 (AID 2282945). The conditions noted are these: HepG2, Attagene cis-factorial reporter mRNA, GLI element; actives raise or lower the signal. A digest of the protocol:
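Bidirectional curve fits relative to DMSO, using reporter mRNA levels from RT-PCR plus capillary electrophoresis. Cells were HepG2 transiently carrying cis-regulated reporter constructs, harvested 24 h after dosing.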

Assay [10] deals with Bile acid receptor (Homo sapiens) (UniProt Q96RI1). Put plainly: ATG_IR1_CIS: Attagene CIS-FACTORIAL HepG2 Assay for human Nuclear Receptor Subfamily 1 Group H Member 4 (NR1H4), IR1 submotif (AID 2282946). The conditions noted are these: IR1 reporter transcription, actives raise or lower the signal. A digest of the protocol: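 Cells (human HepG2) carry transiently transfected cis-promoter reporter transcription units. Compounds are incubated 24 h, total RNA is reverse-transcribed and amplified, and labelled fragments are resolved by capillary electrophoresis. Curves use DMSO as baseline.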
Chain of Bile acid receptor (Homo sapiens) (Q96RI1 whole entry, looked up, the tested form may be a part): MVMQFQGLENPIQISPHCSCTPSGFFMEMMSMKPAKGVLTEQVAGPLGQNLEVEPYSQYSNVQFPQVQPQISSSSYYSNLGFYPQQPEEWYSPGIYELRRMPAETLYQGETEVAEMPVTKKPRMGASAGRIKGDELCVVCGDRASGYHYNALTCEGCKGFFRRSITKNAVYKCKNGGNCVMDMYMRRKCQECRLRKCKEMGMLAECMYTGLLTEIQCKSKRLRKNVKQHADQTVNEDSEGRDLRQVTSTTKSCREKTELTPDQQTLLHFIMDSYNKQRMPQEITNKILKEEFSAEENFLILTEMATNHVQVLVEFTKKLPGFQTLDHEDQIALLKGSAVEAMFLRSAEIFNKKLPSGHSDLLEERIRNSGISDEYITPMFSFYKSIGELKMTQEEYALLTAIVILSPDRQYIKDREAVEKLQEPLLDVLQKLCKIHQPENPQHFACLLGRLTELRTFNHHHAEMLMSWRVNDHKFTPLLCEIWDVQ

The nature of assay [11]: ATG_GRE_CIS: Attagene CIS-FACTORIAL HepG2 Assay for human Glucocorticoid Response Elements (GRE) (AID 2282947). The conditions noted are these: HepG2 GRE cis-reporter, Attagene multiplex mRNA; actives raise or lower the signal. A digest of the protocol:
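Transient MRTU transfection of human HepG2 liver cells; cis-regulated reporters report endogenous factors. 24 h dosing → RNA isolation → RT-PCR → 6-FAM primer extension → HpaI cut → CE fragment analysis. Bidirectional fit, DMSO negative control.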

Assay [12] is described as follows: ATG_ISRE_CIS: Attagene CIS-FACTORIAL HepG2 Assay for human Interferon Regulatory Factor 1 (IRF1) binding to an Interferon-Stimulated Response Element (ISRE) (AID 2282948). The conditions noted are these: HepG2 ISRE cis-reporter (Attagene), mRNA transcription readout; actives raise or lower the signal. A digest of the protocol:
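Transiently transfected HepG2 cells carrying cis-element reporter units, dosed 24 hours. Reporter mRNA quantified by RT-PCR, fluorescent primer extension, HpaI digestion and capillary electrophoresis. Bidirectional fitting relative to DMSO.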

Assay [13] can be described thus: ATG_M_32_CIS: Attagene CIS-FACTORIAL HepG2 Assay for M32 Transcription Factor (Internal Marker) (AID 2282949).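 Note: background control marker of the multiplexed CIS panel rather than a real target.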 The conditions noted are these: HepG2 Attagene cis-factorial M32 reporter, mRNA; actives raise or lower the signal. A digest of the protocol: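 HepG2 cells transiently transfected with multiplexed cis-regulated reporter units, dosed 24 h. Reporter mRNA quantified by RT-PCR, 6-FAM labelling, HpaI digestion and capillary electrophoresis; bidirectional fit vs DMSO.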

The nature of assay [14]: ATG_M_06_CIS: Attagene CIS-FACTORIAL HepG2 Assay for M06 Transcription Factor (Internal Marker) (AID 2282950). Particulars: HepG2 Attagene CIS-FACTORIAL M06 internal marker reporter; actives raise or lower the signal. In short, it runs like this:
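Fluorescence-labelled RT-PCR products from cis-promoter reporter units, cut with HpaI and resolved by capillary electrophoresis, give the signal. Cells are human HepG2, dosed for 24 h. Serves as background control, fitted relative to DMSO.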

Assay [15] deals with Hypoxia-inducible factor 1-alpha (Homo sapiens) (UniProt Q16665). The assay is described as follows: ATG_HIF1a_CIS: Attagene CIS-FACTORIAL HepG2 Assay for human Hypoxia Inducible Factor 1 (HIF1A) (AID 2282951). Particulars: HepG2 Attagene cis-factorial HIF1a reporter transcription; actives raise or lower the signal. A digest of the protocol:
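Transient MRTU transfection of human HepG2 liver cells, 24 h compound treatment, then total RNA isolation, oligo(dT) reverse transcription, PCR amplification, fluorescent labelling and capillary electrophoresis of reporter fragments. Gain or loss relative to DMSO.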

The target in assay [16] is Hepatocyte nuclear factor 6 (Homo sapiens) (UniProt Q9UBC0). Put plainly: ATG_HNF6_CIS: Attagene CIS-FACTORIAL HepG2 Assay for human Hepatocyte Nuclear Factor 6 (HNF6) (AID 2282952). The conditions noted are these: HepG2 Attagene cis-factorial HNF6 reporter transcription; actives raise or lower the signal. A digest of the protocol:
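HepG2 cells transiently transfected with cis-element-driven multiplexed reporter units measuring endogenous transcription factor activity. After 24 h exposure, reporter mRNA quantified by RT-PCR, FAM-labelled fragments and capillary electrophoresis; bidirectional fitting versus DMSO.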

The nature of assay [17]: ATG_MRE_CIS: Attagene CIS-FACTORIAL HepG2 Assay for human Metal Responsive Element (MRE) (AID 2282954). Particulars: HepG2 MRE cis-reporter transcription, Attagene multiplex; actives raise or lower the signal. In short, it runs like this:
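Transient MRTU transfection of HepG2 (FuGene 6); 24 h dosing; total RNA → oligo(dT) RT, PCR, 6-FAM primer extension, HpaI cut, CE. Bidirectional fit vs DMSO.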

Assay [18] addresses Paired box protein Pax-6 (Homo sapiens) (UniProt P26367). Put plainly: ATG_Pax6_CIS: Attagene CIS-FACTORIAL HepG2 Assay for human Paired Box 6 (PAX6) (AID 2282956). Particulars: HepG2 CIS-FACTORIAL PAX6 reporter transcription, RNA readout; actives raise or lower the signal. In short, it runs like this:
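HepG2 cells transiently transfected with cis-promoter-driven multiplexed reporter units sensing endogenous transcription factor activity; 24 h chemical exposure. Reporter mRNA quantified by RT-PCR, 6-FAM labelling, HpaI digestion and capillary electrophoresis; bidirectional fit versus DMSO baseline.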

Chain of Hypoxia-inducible factor 1-alpha (Homo sapiens) (Q16665 whole entry, looked up, the tested form may be a part): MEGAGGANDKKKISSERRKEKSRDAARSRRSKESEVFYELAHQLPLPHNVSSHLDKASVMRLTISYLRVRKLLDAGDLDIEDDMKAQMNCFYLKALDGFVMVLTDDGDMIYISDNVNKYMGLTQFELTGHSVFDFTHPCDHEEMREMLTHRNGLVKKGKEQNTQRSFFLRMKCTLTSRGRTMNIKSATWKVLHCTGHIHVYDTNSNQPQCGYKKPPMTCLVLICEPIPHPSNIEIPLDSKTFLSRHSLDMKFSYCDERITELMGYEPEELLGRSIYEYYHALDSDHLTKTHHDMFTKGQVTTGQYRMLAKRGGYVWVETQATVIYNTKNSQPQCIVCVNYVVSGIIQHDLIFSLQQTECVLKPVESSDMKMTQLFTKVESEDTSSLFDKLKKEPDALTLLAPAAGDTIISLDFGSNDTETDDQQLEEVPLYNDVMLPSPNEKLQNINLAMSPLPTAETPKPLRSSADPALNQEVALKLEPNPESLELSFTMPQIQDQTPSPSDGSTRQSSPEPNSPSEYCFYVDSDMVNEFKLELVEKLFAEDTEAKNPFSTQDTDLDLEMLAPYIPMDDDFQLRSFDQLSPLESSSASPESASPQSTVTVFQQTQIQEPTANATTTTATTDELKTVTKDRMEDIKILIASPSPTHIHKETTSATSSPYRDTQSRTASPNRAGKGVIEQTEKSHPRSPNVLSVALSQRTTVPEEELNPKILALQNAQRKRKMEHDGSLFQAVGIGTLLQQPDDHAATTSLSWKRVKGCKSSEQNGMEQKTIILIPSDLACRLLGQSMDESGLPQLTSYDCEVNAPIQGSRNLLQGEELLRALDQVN
Chain of Hepatocyte nuclear factor 6 (Homo sapiens) (Q9UBC0 whole entry, looked up, the tested form may be a part): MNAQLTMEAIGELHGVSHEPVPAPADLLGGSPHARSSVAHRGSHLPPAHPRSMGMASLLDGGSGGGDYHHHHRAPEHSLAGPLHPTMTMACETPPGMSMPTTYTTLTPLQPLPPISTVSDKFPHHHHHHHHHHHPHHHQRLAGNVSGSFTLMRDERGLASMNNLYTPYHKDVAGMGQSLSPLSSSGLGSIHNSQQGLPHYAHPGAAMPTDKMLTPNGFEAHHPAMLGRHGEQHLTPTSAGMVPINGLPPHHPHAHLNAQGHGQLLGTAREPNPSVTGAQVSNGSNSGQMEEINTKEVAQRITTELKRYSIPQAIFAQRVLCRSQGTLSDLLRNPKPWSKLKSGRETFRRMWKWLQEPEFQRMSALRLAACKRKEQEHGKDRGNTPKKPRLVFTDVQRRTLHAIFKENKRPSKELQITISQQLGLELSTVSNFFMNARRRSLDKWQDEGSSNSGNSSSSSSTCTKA
Chain of Paired box protein Pax-6 (Homo sapiens) (P26367 whole entry, looked up): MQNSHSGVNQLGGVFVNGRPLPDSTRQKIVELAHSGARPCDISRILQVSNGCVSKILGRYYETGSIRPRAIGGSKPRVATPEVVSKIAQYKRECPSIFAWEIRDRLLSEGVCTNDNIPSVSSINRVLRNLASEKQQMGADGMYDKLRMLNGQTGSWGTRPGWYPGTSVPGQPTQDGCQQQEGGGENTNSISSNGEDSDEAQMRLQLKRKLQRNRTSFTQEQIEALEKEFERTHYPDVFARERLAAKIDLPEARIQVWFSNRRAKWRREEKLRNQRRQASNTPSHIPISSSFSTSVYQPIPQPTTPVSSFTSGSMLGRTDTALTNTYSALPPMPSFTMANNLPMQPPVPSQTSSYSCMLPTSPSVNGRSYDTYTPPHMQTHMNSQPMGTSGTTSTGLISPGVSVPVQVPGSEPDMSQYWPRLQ

As to `C[C@]12C[C@H](O)[C@H]3[C@@H](CCC4=CC(=O)CC[C@@]43C)[C@@H]1CC[C@@H]2C(=O)CO`, the outcome in assay [1], in [2], in [3], in assay [4], in [5] and in assay [6] was inactive. Further, the molecule was called inactive in [7], in assay [8], in [9], in assay [10], in assay [11] and in [12]. Besides, the result in assay [13], in assay [14], in assay [15], in assay [16] and in assay [17] was inactive. Also, the AC50 in assay [11] is 26.6 µM (active); in [15] it was 55.9 µM (active).
As to `COc1nc(C)nc(NC(=O)NS(=O)(=O)c2ccccc2OCCCl)n1`, the outcome in assay [1], in [2], in [3], in assay [4], in assay [5] and in assay [6] was inactive. For the same molecule, the outcome in assay [7], in [8], in assay [9], in assay [10], in [11] and in [12] was inactive. Moreover, the molecule was called inactive in [13], in [14], in [15], in assay [16], in assay [17] and in [18]. In addition, the AC50 in assay [10] is 8.66 µM (active).
Take `S=C(S)NCCNC(=S)S.[Mn+2].[S-]C([S-])=NCCN=C([S-])[S-].[Zn+2]`: the outcome in assay [1], in assay [2], in assay [3], in assay [4], in assay [5] and in assay [6] was inactive. The molecule was called inactive in assay [7], in assay [8], in assay [9], in assay [11], in assay [12] and in assay [13]. The molecule was classed as inactive in assay [14], in assay [15], in assay [16] and in [17]. Moreover, the AC50 is 16.2 µM (active) and 16.5 µM (active) and 3.53 µM (active) in assay [3]; 9.92 µM (active) and 10.9 µM (active) and 50 µM (active) in assay [12]; 18.3 µM (active) and 976 nM (active) in assay [15].
